This note sets out measurements from PubChem BioAssay (EPA / NIEHS).

For orientation: AC50 means the concentration at which the activity in the assay is half-maximal.

Each structure is given as a SMILES string. Active and inactive are the calls of the source. How the source made its calls: active means hit-call score of the fitted dose curve at least 0.9, where 1 is the maximum; inactive means score below 0.9.

Read-out in the test: Monokine induced gamma interferon (MIG), CXCL9 (gene 4283)
The experiment in a line: BSK_3C_MIG: BioMAP Diversity Plus: 3C Assay for Monokine induced gamma interferon (MIG) Biomarker Activity (AID 2283021).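 On AC50: MIG protein level measured by immunoassay in the treated endothelial cultures.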 The conditions noted are these: primary human endothelial cells (HUVEC); actives raise or lower the signal. Here is the method: BSK_3C is a cell-based, multiplexed-readout assay that uses umbilical vein endothelium, a human vascular primary cell, with measurements taken at 24 hours after chemical dosing in a 96-well plate.BSK_3C_MIG is an assay component measured in the BSK_3C assay. It measures MIG antibody related to regulation of gene expression using ELISA technology.Data from the assay component BSK_3C_MIG was analyzed into 1 assay endpoint. This assay endpoint, BSK_3C_MIG, was analyzed with bidirectional fitting relative to DMSO as the negative control and baseline of activity. Using a type of binding reporter, gain or loss-of-signal activity can be used to understand changes in the signaling as they relate to the gene CXCL9. Furthermore, this assay endpoint can be referred to as a primary readout, because this assay has produced multiple assay endpoints where this one serves a signaling function. To generalize the intended target to other relatable targets, this assay endpoint is annotated to the cytokine intended target family, where the subfamily is chemotactic factor.
The levels of cell surface (or secreted, indicated by the prefix "s") biomarker endpoints were measured by ELISA. Overt cytotoxicity to cells in confluent adherent cultures (all systems other than the BT system) was assessed by measuring total protein levels using sulforhodamine B (SRB) staining in parallel cultures at the time of biomarker measurements, indicated as SRB endpoints. For proliferation assays for adherent cell types, individual cell types are cultured at sub-confluence and relative cell numbers quantified by SRB staining at time points optimized for each system (48 h: 3C and CASM3C systems; 72 h: BT and HDF3CGF systems; 96 h: SAg system). SRB was performed by staining cells with 0.1% SRB after fixation with 10% TCA and reading wells at 560 nm.Viability and proliferation of PBMC (T cells) was quantified by Alamar Blue reduction for the SAg and BT systems. For PBMC viability (referred to as PBMC Cytotoxicity within the assay endpoint names), cells were plated (75,000/well in a 96-well plate) and then chemical samples added for 1 h before addition of activators, SEB and TSST-1 (20 ng/mL final concentration each). Cells were incubated for 90 h. Then, Alamar Blue (20 uL/well) (Invitrogen, Cat DAL1100) was added for 6 h, and the plates were read with a fluorescence microplate reader at 546/580 nm (excitation/emission). For PBMC proliferation, cells were plated and activated as above but incubated for only 16 h prior to addition of Alamar Blue. Plates were read after 6 h.
With `CCCCCCCC=O`, the result was inactive. The same measure, in the same setting: the value for `Cc1ccc(C)c(O)c1C` was “inactive”; that for `CCCc1cc(=O)[nH]c(=S)[nH]1` was “inactive”. `CCCCC(CC)COC(=O)CC(C(=O)OCC(CC)CCCC)S(=O)(=O)O` (stereo not given): the AC50 is 38 µM (active). As for `Cc1ccc(N(C)C)cc1`, the outcome was inactive. With `Nc1nc(N)c2nc(CNc3ccc(C(=O)N[C@@H](CCC(=O)O)C(=O)O)cc3)cnc2n1`, the result was inactive. For `CC(=O)C(C)=CC1C(C)=CCCC1(C)C` (stereo not given), the outcome was inactive. As to `CC1(C)CC(N=C=O)CC(C)(CN=C=O)C1` (stereo not given), the result was inactive.

For `NC(=O)Cn1c(=O)cc(CCN2CCN(c3nccc4sccc34)CC2)c2ccc(F)cc21`, the result was inactive. On to `C=CCc1ccc(O)c(OC)c1`, for which the outcome was inactive. Regarding `CCOC(=O)CCC(=O)OCC`, the result was inactive. Turning to `CC(C)(C)c1cc(O)c(C(C)(C)C)cc1O`, the outcome was inactive.

With `Nc1ccc(S(=O)(=O)c2ccc(N)cc2)cc1`, the result was inactive. Same read-out and setting: the value for `O=C(O)CCCCC(=O)O` was “inactive”; that for `C=CCOC(=O)c1ccccc1C(=O)OCC=C` was “inactive”. With `CN[C@H]1CC[C@@H](c2ccc(Cl)c(Cl)c2)c2ccc(S(N)(=O)=O)cc21`, the AC50 is 37.8 µM (active). For the compound `CC1=C(/C=C/C(C)=C/C=C/C(C)=C/CO)C(C)(C)CCC1`, the outcome was inactive. Still for that read-out and setting: the value for `CCCCCCCCCCO` was “inactive”; that for `CCOc1ccc2c(c1)C(C)=CC(C)(C)N2` was “inactive”; that for `CC(=O)OC/C=C(\C)CCC=C(C)C` was “inactive”. `c1cc(-c2ccncc2)ccn1`: the outcome was inactive. Still for that read-out and setting: the value for `Cc1ccc2ncccc2c1` was “inactive”; that for `COCCOC[C@H](CC1(C(=O)NC2CCC(C(=O)O)CC2)CCCC1)C(=O)Oc1ccc2c(c1)CCC2` (stereo not given in full) was “inactive”; that for `Cc1oc(-c2ccccc2)nc1CCOc1cccc2c1ccn2CCC(=O)O` was “inactive”. The same measure, in the same setting: to `COC(=O)c1ccc(O)cc1` belongs “inactive”; to `Cc1cccc([N+](=O)[O-])c1C`, “inactive”; to `C[C@]12C=CC(=O)C=C1CC[C@@H]1[C@@H]2C(=O)C[C@@]2(C)[C@H]1CC[C@]2(O)C(=O)CO`, “inactive”. On the same count and under the same terms, to `O=C(O)Cc1ccccc1Nc1c(Cl)cccc1Cl` belongs “inactive”; to `CNC(=O)[C@H]1O[C@@H](n2cnc3c(NCc4cc(Cl)ccc4OCc4cc(C)no4)ncnc32)[C@H](O)[C@@H]1N`, “inactive”. Turning to `NCC1(Cc2noc(=O)[nH]2)CCCCC1`, the result was inactive. The same measure, in the same setting: to `Cc1nc(C)nc(N2C[C@@H](C)N(c3ccnc([C@@H](C)O)n3)[C@@H](C)C2)n1` belongs “inactive”.

Turning to `CCCCc1ccc2c(n1)[C@@H](c1ccc(OC)cc1C[C@H](C)C(=O)O)[C@H](C(=O)O)[C@H]2c1ccc2c(c1)OCO2`, the outcome was inactive. On the same count and under the same terms, to `O=[N+]([O-])C(CO)(CO)CO` belongs “inactive”; to `Oc1ccc2c(c1)OC[C@@H](N1CCC(O)(c3ccc(F)cc3)CC1)[C@H]2O`, “inactive”. For `CCCCCCC(=O)OCC`, the result was inactive.

Regarding `CN1CCCC1=O`, the result was inactive. Consider `FC(F)(F)C(F)(F)C(F)(F)C(F)(F)C(F)(F)C(F)(F)CCI`, for which the result was inactive.

As for `Clc1cc(Cl)c(Cl)cc1Cl`, the outcome was inactive. On the same count and under the same terms, the value for `C[Si]1(C)O[Si](C)(C)O[Si](C)(C)O[Si](C)(C)O1` was “inactive”; that for `COc1cc(S(=O)(=O)O)c(C)cc1N=Nc1c(O)ccc2cc(S(=O)(=O)O)ccc12` was “inactive”.
